Bioassay records deposited in PubChem BioAssay by National Center for Advancing Translational Sciences (NCATS).
An excerpt weighted towards active compounds, which were near 21% of everything screened.
Pf growth 96h: inhibits malaria parasite growth, 96 h | P. falciparum luciferase reporter growth, 96 h | Potency, µM (highest dose often 28.7 µM), for the others: at the highest dose activity change, negative = inhibition, usual class: inhibitors | actives 6.9% (n = 320,000); note: potency is the fitted concentration of half-maximal effect; % is set by controls: 0 for no effect and ±100 for the full control effect
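Delayed-death screen, second-generation endpoint: infected erythrocytes, 2% hematocrit, 0.05% parasitemia final; 96 hours at 37 C, 5% CO2; luciferase detection reagent; luminescence decrease equals reduced growth.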
Pf growth 48h: P. falciparum growth inhibition at 48 hours (one generation) | Potency, µM (doses to about 28.7 µM), for inactives: at the top dose activity change, negative = inhibition, most hits filed as inhibitors | actives 5.9% (n = 310,000) | P. falciparum luciferase growth in erythrocytes, 48 h; note: potency is the fitted concentration of half-maximal effect; % is set by controls: 0 for no effect and ±100 for the full control effect
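First compound was added to culture medium, then infected red cells at 0.1% parasitemia and 2% hematocrit (final). After incubation at 37 C under 5% CO2, luciferase detection reagent was dispensed and light output recorded.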
CHX counter: counter-screen for Shiga toxin inhibitors: cycloheximide protein synthesis inhibition; cell reporter, cycloheximide protein synthesis inhibition counterscreen; actives 12% (n = 300,000); max response, %; in the data active = max response mostly above about 13%, no sharp cut-off; inactive = mostly below about 14%; note: read at 38.3 µM for the half of the compounds with a filed dose; 0% is about no effect
Shiga toxin inh: inhibitors of Shiga toxin in Vero cells. Vero cells, Shiga toxin protein synthesis inhibition reporter. inhibition, % at 38.7 µM. actives 9.2% (n = 290,000). AID 2315; in the data active = inhibition mostly above about 28%, no sharp cut-off; inactive = mostly below about 43%; note: 0% is about no effect
An asterisk follows results filed as active; i = inactive; ? = inconclusive; · = no result shown; + = active, no number. Unless noted, calls come from the whole dose curve; as a rule, active = well fitted inhibition curve with a large enough effect; inconclusive = small, poorly fitted or top-dose-only effect, or another doubt; inactive = no such curve, though single readings can be large or run the other way.

SMILES	Pf growth 96h	Pf growth 48h	CHX counter	Shiga toxin inh
CC(=O)N1CCOc2ccc(S(=O)(=O)N3CCCC(C)C3)cc21 (stereo not drawn)	11.7µM*	-7.2%	9.6	-5.7
CC1CCC(NC(=O)c2cccc(S(=O)(=O)N3CCN(c4ccc(F)cc4)CC3)c2)CC1 (stereo not drawn)	?	19.3%	·	·
CN(C)c1ccc(CN(C(=O)c2cccs2)C2CCS(=O)(=O)C2)cc1 (stereo not drawn)	18.2%	4.8%	-2.7	-7.2
CCCC(=O)Nc1c2c(nn1-c1ccc(C)cc1C)CSC2	33.8%	-14.6%	-3.7	-7.6
O=C1NCC(=O)N2C(c3ccccc3)c3[nH]c4ccccc4c3C[C@@H]12 (stereo partly drawn)	-27.3%	-12.9%	-0.8	1.3
CCN1C(=O)CC(N2CCN(C(c3ccccc3)c3ccccc3)CC2)C1=O (stereo not drawn)	·	?	-2.3	-24.2
CN(CC(=O)Nc1ccc(OC(F)(F)F)cc1)S(=O)(=O)c1cnc[nH]1	?	23.0%	12.2	24.8
O=C(CP(=O)(c1ccccc1)c1ccccc1)Nc1nc2ccc(Cl)cc2s1	-3.7%	?	-1.4	6.6
O=C(CSc1nc2ccccc2s1)Nc1ccc(N2CCOCC2)c(Cl)c1	?	16.9%	1.0	12.0
Cc1ccc(NC(=O)CN(C)C(=O)CCC(=O)c2cccs2)cc1	161.4%	20.7%	-1.5	-5.0
CCCC(=O)Nc1cc(C(F)(F)F)ccc1N1CCOCC1	-12.5%	?	-2.0	17.7
CC(C)(C)C(=O)Oc1ccc(S(=O)(=O)Nc2ccccc2C(=O)NCC(=O)O)cc1	13.5µM*	-4.3%	·	·
COc1ccc([N+](=O)[O-])cc1NS(=O)(=O)Cc1ccccc1	3.0%	1.8%	-0.6	-6.8
Cc1cccc(N2CCN(c3cccc(C)c3)C2c2cccnc2)c1	-23.6%	1.85µM*	33.6*	70.9*
O=C(O)c1cccc(NC(=S)NC(=O)c2cccc(OCc3ccccc3)c2)c1	43.4%	4.6%	14.4*	38.5*
O=C(CNCc1cccs1)Nc1ccc(OC(F)(F)F)cc1	10.4µM*	22.4%	19.7*	82.0*
COc1ccc2nc(SCC(=O)c3ccco3)[nH]c2c1	191.2%	112.3%	48.2*	62.6*
COCCCNC(=O)c1ccccc1Oc1ccccc1	29.2%	?	-2.8	12.5
COc1ncnc2sc(-c3ccccc3)cc12	16.8%	178.9%	66.1*	81.8
Cc1ocnc1C(=O)Nc1ccc(Cl)cc1	111.0%	155.5%	43.5*	122.1*
NC(=O)CC(NC(=O)c1ccccc1)c1ccc(N2CCN(c3ccc(F)cc3)CC2)c([N+](=O)[O-])c1 (stereo not drawn)	58.4%	38.8%	0.8	-4.4
COc1ccc(NC(=S)NC(=O)/C=C/c2ccco2)c(OC)c1	?	-40.3%	-1.6	·
O=C(CNC(=O)c1ccccc1F)c1ccccc1	-8.2%	151.7%	34.5*	42.1
COC(=O)c1sc2nc(-c3ccco3)ccc2c1N	0.0%	0.0%	68.4*	93.1*
Cn1ccc(C(=O)N/N=C/c2ccccc2[N+](=O)[O-])n1	81.4%	93.4%	40.2*	100.2*
SMILES	Pf growth 96h	Pf growth 48h	CHX counter	Shiga toxin inh
CC(=O)Nc1sc(N/N=C\c2cccc(Cl)c2)nc1-c1cccs1	?	?	18.8*	8.6
CCNC(=O)C/C(C)=N/NC(=O)C12CC3CC(CC(C3)C1)C2	?	?	19.6*	41.4
COc1cc(OC)c2c(c1)OC(=O)CC2c1ccccc1OC (stereo not drawn)	·	·	-2.4	i
O=C(CNCc1ccccc1Cl)Nc1ccc2c(c1)OCCO2	147.6%	127.7%	44.7*	87.3*
O=C(Cn1cc(C(F)(F)F)ccc1=O)N/N=C/c1ccc(Cl)cc1	44.4%	40.0%	-1.4	-11.9
COc1cc(/C=C/C(=O)N2C(=O)c3cccc(N)c3C2=O)cc(OC)c1OC	?	?	-3.1	11.4
O=C(Nc1ccc(Cl)cc1)c1cc(-c2cccs2)on1	223.1%	137.3%	8.3*	-3.2
Cc1cc(NC(=O)CCC(=O)N(Cc2ccccc2)C2(C(=O)NC3CCCCC3)CCCC2)no1	?	9.28µM*	7.1	-10.1
COc1ccccc1C(=O)Nc1cc2ccccc2oc1=O	52.5%	·	18.7*	43.3*
COc1ccc(C(CC(=O)Nc2ncccc2C)N2Cc3ccccc3C2=O)cc1 (stereo not drawn)	20.0%	-11.3%	19.4	-15.0
CCc1cccc(NC(=O)c2cccc3c2C(=O)N(CC2CCCO2)C3)c1 (stereo not drawn)	?	?	-3.9	10.7
Cc1cc(C(=O)O/N=C(\N)c2ccc(C(C)(C)C)cc2)no1	463.4%	362.3%	33.5*	41.9*
N#Cc1c(N)nc(SCc2ccccn2)c(C#N)c1-c1cccs1	·	?	0.8	-11.8
O=C(Nc1ccc(-c2csc(-c3ccccc3)n2)cc1)c1ccccc1Cl	?	?	3.3	23.6
COc1ccc(S(=O)(=O)N2CCN(CC(=O)Nc3cc(C(F)(F)F)ccc3Cl)CC2)cc1	17.0%	4.65µM*	-3.3	-9.1
O=C1CCCCC1C(O)c1ccc(Cl)cc1 (stereo not drawn)	0.0%	16.0%	-2.8	-5.1
O=C(NNC1=NS(=O)(=O)c2ccccc21)c1ccccc1Cl	-9.0%	0.9%	-1.1	-7.4
O=C(Oc1oc(-c2ccco2)nc1C=Nc1ccccc1)c1ccoc1	·	42.3%	17.1*	20.6
COc1cccc(OC)c1C(=O)NC(=S)Nc1ccc2c(c1)OCCO2	?	4.15µM*	34.1*	42.2*
N/C(=N\O)c1ccc(N2CCN(c3ncccc3C(F)(F)F)CC2)nc1	197.8%	285.3%	38.7*	73.5*
CCOc1ccc(-c2nc(C#N)c(NC3CC3)o2)cc1	0.0%	63.7%	42.1*	116.8*
Brc1csc(C=Nc2ccc3c(c2)OCCOCCOCCOCCO3)c1	33.9%	14.0%	-0.4	-10.2
CC[n+]1c(/C=C/c2cc([N+](=O)[O-])ccc2O)ccc2ccccc21	95.0%	?	1.5	6.8
Cc1ccc(-n2ncc3c(SCc4cccnc4)ncnc32)c(C)c1	?	?	13.3	12.6
CCOc1ccc(-c2c(C)n(-c3ccc(OCC)cc3)c3[n+]2CCCCC3)cc1	?	0.415µM*	4.8	-10.5
Cc1ccc(OCc2ccc(Br)cc2)c([N+](=O)[O-])n1	473.3%	i	56.1*	83.8*
